# High-throughput results from PubChem BioAssay.
# Methyltransferases – Primary Screen for Target Class Profiling of Small Molecule Inhibitors of Methyltransferases; purified enzyme, MTase-Glo SAH luminescence; hits give low values; calls only at 40 µM; hit rate 3.9% among 25,000; AID 1745853, 2022; call rule not given here
#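 Each enzyme was assayed with SAM and its substrate. SAH formation detected by MTase-Glo luminescence; single-point 40 uM screen[…].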
# The depositor's hits bear a star; i = inactive; + = active, no number; ! = not confirmed by another sample. This excerpt belongs to a sample that is enriched for hits. % is scaled to controls: 0 for no effect and ±100 for the full control effect.
SMILES,Methyltransferases
COC(=O)NC1CCN(c2ccc3nnc(-c4ccccc4)n3n2)C1 (stereo unspecified),i
CC(=O)Nc1c2n(c3ccc(F)cc13)CC(C)(C(=O)NC1CCCCC1)N(C1CCCCCC1)C2=O (stereo unspecified),i
CC(=O)NC(C(=O)OC1CCC(C)(C)C2CC=C3C(=O)OCC3C12C)C(C)C (stereo unspecified),i
Cn1c(=O)[nH]cc(CC(=O)NCc2cccnc2-n2ccnc2)c1=O,i
CCN1CCN(CCNC(=O)c2cc3n(n2)CC(C)(C(=O)NC2CCCCCC2)N(C)C3=O)CC1 (stereo unspecified),i
C=CCN1CCN(C(=O)c2ccc3c(c2)C(O)CCCCCN3CCOC)CC1 (stereo unspecified),i
COc1cc(/C=C(\C#N)C(=O)c2ccc(O)c(O)c2)cc(I)c1O,+
CNC(=O)[C@H]1C[C@H](Oc2ccccc2)CN1S(=O)(=O)c1c(C)noc1C,i
Cc1ccc(CN2CCC3(CC2)CC(c2ccccc2)C(=O)N3C)cc1F (stereo unspecified),i
CSc1ccc(CCNC(=O)CNC(=O)C2(C)Cn3c(cc4ccccc43)C(=O)N2C)cc1 (stereo unspecified),i
CN1CCc2c(n(Cc3ccc(C(=O)NO)cc3)c3ccccc23)C1,+
CCCNc1ccc2nncn2n1,i
OC[C@H]1O[C@@H](OC[C@H]2O[C@@H](OCc3ccccc3)[C@H](O)[C@@H](O)[C@@H]2O)[C@H](O)[C@@H](O)[C@@H]1O,i
COc1ccccc1NC(=O)CSc1nnc2n(Cc3ccc(F)cc3)c(=O)c3ccccc3n12,i
C/C=C(\C)C(=O)O[C@H]1[C@@H](O[C@]2(COC(=O)CC(C)C)O[C@H](COC(=O)C(C)C)[C@@H](OC(C)=O)[C@@H]2O)O[C@H](COC(C)=O)[C@@H](O)[C@@H]1O,+
CCCNC(=O)Nc1ccc(Oc2ncnc3cc(OC)c(OC)cc23)cc1Cl,i
Cc1cc2[nH]c(=O)[nH]c2cc1S(=O)(=O)NCc1ccccc1Cl,i
c1ccc(CC2=NOC3(CCN(Cc4c[nH]c5ccccc45)CC3)C2)cc1,i
C=C1C(=O)O[C@@H]2C[C@@]3(C)C[C@@H](O)C[C@H](C)C3=C[C@H]12,i
CC1(C(=O)NC2CCCC2)Cn2c(cc3sccc32)C(=O)N1C1CCCCCC1 (stereo unspecified),i
CCC(C)NC(=O)c1ccc2c(=O)n(C)c3nn(CC(=O)NCc4ccc(Cl)cc4)c(=O)n3c2c1 (stereo unspecified),i
COc1c2c(c(C)c3c1C(=O)OC3)OC1(C)CC(O)C3(O)C(C)(C)OC(=O)CCC3(C)C1C2 (stereo unspecified),i
CC1CN(c2cc3c(cc2F)c(=O)c(C(=O)O)cn3-c2ccc(F)cc2F)CCN1 (stereo unspecified),i
CC1CCCN(C(=O)CN2CCCc3nc(-c4ccccc4)ncc3C2=O)C1 (stereo unspecified),i
CCCN1C(=O)c2cc(C(=O)NCCN(C)C)nn2CC1(C)C(=O)NC1CCCC1 (stereo unspecified),i
SMILES,Methyltransferases
COc1ccc(-c2nnn3c2nc(N2CCCC(C)C2)c2ccccc23)cc1 (stereo unspecified),i
COc1ccc(OC)c2c1cc1n2CC(C)(C(=O)NC2CCCC2)N(Cc2cccc(F)c2)C1=O (stereo unspecified),i
CN(C)C[C@@H]1CN(C)C[C@H]1NC(=O)c1cnccn1,i
COc1ccc(C(=O)Nc2c(Cl)cncc2Cl)cc1OC1CCCC1,i
CCCSCCCN1C(=O)c2cc3oc(C)cc3n2CC1(C)C(=O)NC1CCCCC1 (stereo unspecified),i
Fc1cccc(-c2nnn3c2nc(NCCc2ccccc2)c2ccccc23)c1,+
CCOC(=O)CCN(C(=O)c1ccc2c(c1)nc(CNc1ccc(C(=N)N)cc1)n2C)c1ccccn1,+
O=S(=O)(c1ccccc1)c1nnn2c1nc(N1CCN(c3ccccn3)CC1)c1cc(Cl)ccc12,i
COc1ccc(CCO[C@@H]2O[C@H](CO[C@@H]3OC[C@H](O)[C@H](O)[C@H]3O)[C@@H](O)[C@H](O)[C@H]2O)cc1,+
COc1cc2c(cc1OC)CN(C(=O)/C=C/c1c(-c3ccccc3)n(C)c3ncccc13)CC2,+
O=C(CCc1ccccc1)NCC1CCCCC(=O)N1 (stereo unspecified),i
NCCCCCC(=O)O,i
CC1(C(=O)NC2CCCCC2)Cn2c(cc3occc32)C(=O)N1C1CCCCC1 (stereo unspecified),i
CC(C)CCN1C(=O)c2cc3occc3n2CC1(C)C(=O)NC1CCCCCC1 (stereo unspecified),i
CCCCNc1ncc(-c2ccc(CN3CCOCC3)cn2)c(NC2CCC(O)CC2)n1 (stereo unspecified),i
Cn1nccc1CN1CC2(C1)C(=O)Nc1ccccc12,i
COc1cc(N2CCC(N)CC2)ccc1Nc1ncc(Cl)c(-c2c[nH]c3ccccc23)n1,+
COc1ccc(CCNC(=O)C23CCC=C2N(C2CCCC2)C(=O)CC3)cc1OC (stereo unspecified),i
COc1ccc(N(C(=O)c2cccs2)S(=O)(=O)c2ccc3c(c2)n(C)c(=O)n3C)cc1,i
CCOC(=O)c1cnc2ccc(-c3cncc(NS(=O)(=O)c4ccccc4)c3)cn12,+
CC(C)NC(=O)c1sc(=S)n2c1[nH]c(=O)c1ccc(C(=O)NC(C)CCc3ccccc3)cc12 (stereo unspecified),i
COc1ccccc1CNC(=O)C1(C)Cn2nc(-c3ccccc3)cc2C(=O)N1Cc1cccc(OC)c1OC (stereo unspecified),i
Cn1c(=O)sc2cc(NS(=O)(=O)c3ccc4c(c3)n(C)c(=O)n4C)ccc21,i
O=C1CCS(=O)(=O)N1c1ccc(S(=O)(=O)NCCN2CCOCC2)cc1,i
CC(=O)O[C@@H]1CC[C@@]2(C)[C@H](CC[C@@H]3[C@@H]2C[C@H](OC(C)=O)[C@]2(C)[C@@H](C(C)=O)CC[C@@H]32)C1,i
SMILES,Methyltransferases
CN1CCN([C@H]2CCN(C(=O)CCCc3cn[nH]c3)C[C@H]2CCC(=O)O)CC1,i
Cc1ccc(C)c(Cn2nc3n(CC(C)C)c(=O)c4ccc(C(=O)NC5CCCC5)cc4n3c2=O)c1,i
Cc1ccc(CN2C(=O)COC[C@H]2C(=O)N2CCN(c3cccc(Cl)c3)CC2)cc1,i
C=C[C@H]1[C@H](O[C@@H]2O[C@H](CO)[C@@H](O)[C@H](O)[C@H]2O)OC=C(C(=O)OC)[C@H]1CCOC(=O)c1cc(O)c(O)c(O)c1,+
OCCCNc1cc(-c2ccnc(Nc3cccc(Cl)c3)n2)ccn1,+
CC1CCC(NC(=O)C2c3cccn3CC(=O)N2CCC2=CCCCC2)CC1 (stereo unspecified),i
O=C(Nc1ccccc1C(F)(F)F)N1CCCC(Cn2cnc3cccnc32)C1 (stereo unspecified),i
CC(Oc1cc(-n2cnc3ccc(CN4CCN(C)CC4)cc32)sc1C(N)=O)c1ccccc1C(F)(F)F (stereo unspecified),+
CC1(C(=O)NCc2ccc(Cl)cc2)Cn2c(nc3ccccc32)C(=O)N1C1CC1 (stereo unspecified),i
O=C(Cn1ccc2cc(S(=O)(=O)N3CCCC3)ccc21)NCc1ccc2c(c1)OCO2,i
CC(C)Cc1cnc(C2CCCN(C(=O)OC(C)(C)C)C2)[nH]1 (stereo unspecified),i
CCN1C(=O)c2c(C(=O)NCc3ccc(OC(C)C)cc3)ncn2CC1(C)C(=O)NC1CCCC1 (stereo unspecified),i
CN(C)CC[C@H](CSc1ccccc1)Nc1ccc(S(=O)(=O)NC(=O)c2ccc(N3CCN(Cc4ccccc4-c4ccc(Cl)cc4)CC3)cc2)cc1[N+](=O)[O-],+
CC(C)COCC(CN(Cc1ccccc1)c1ccccc1)N1CCCC1 (stereo unspecified),i
